Compound activity (PubChem BioAssay)
RORgamma inh = qHTS for inhibitors of ROR gamma transcriptional activity; Drosophila S2 Gal4-RORgamma UAS-luciferase reporter, 20 h; Potency, µM (titrated, usually from 53.6 µM), most hits filed as inhibitors; 310,000 compounds, 5.4% hits; further: nearly all actives have a fitted effect of over 60% in size
Target sequence (P51450 whole entry, looked up, the tested form may be a part): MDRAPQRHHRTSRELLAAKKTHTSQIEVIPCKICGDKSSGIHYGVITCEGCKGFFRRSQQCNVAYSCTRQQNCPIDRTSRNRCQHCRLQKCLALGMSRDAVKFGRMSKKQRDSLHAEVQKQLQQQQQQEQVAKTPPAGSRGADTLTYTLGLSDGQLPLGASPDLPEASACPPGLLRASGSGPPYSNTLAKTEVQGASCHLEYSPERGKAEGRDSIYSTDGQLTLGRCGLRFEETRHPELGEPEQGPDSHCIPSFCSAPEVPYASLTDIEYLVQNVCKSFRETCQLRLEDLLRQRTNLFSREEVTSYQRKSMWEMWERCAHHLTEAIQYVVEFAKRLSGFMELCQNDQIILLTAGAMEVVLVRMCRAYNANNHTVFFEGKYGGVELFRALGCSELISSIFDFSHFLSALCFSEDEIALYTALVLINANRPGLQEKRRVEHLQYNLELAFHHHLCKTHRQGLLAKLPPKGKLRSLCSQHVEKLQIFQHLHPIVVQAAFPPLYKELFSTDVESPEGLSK
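Using a luciferase readout, inhibitors were identified by reduced reporter activity in Drosophila cells coexpressing a copper-inducible Gal4–ROR gamma fusion and UAS-driven Photinus luciferase, incubated 20 hr after 700 uM copper sulfate.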
TRPV1 PAM = HTS Assay for Compounds that Act as Potentiators of the Vanilloid Receptor 1 | Transient receptor potential cation channel subfamily V member 1 (Homo sapiens), Q8NER1 | TRPV1-expressing cells, Fluo-8 calcium influx, capsaicin EC20 potentiation | potentiation, % at 8.33 µM | 320,000 compounds, 0.02% hits | AID 540277, 2011; in the data active means potentiation above about 80%; inconclusive means between about 30% and that limit
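Fluo-8 calcium influx in TRPV1-expressing cells, kinetic read (ex 480/em 520 nm). Compound added and read 3 min for agonist activity, followed by capsaicin at EC20 final and 2 min further read for enhancement.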
VP16 counter = VP16 counterscreen qHTS for inhibitors of ROR gamma transcriptional activity | Drosophila S2 Gal4-VP16 UAS-luciferase, luminescence, 20 h | 310,000 compounds, 3.5% hits | AID 2546, 2010 | Potency, µM (top dose mostly 53.6 µM), usual class: inhibitors;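 further: Gal4-VP16 expression switched on by copper sulfate through the metallothionein promoter; nearly all actives have a fitted effect of over 50% in size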
TRPV1 agonist = HTS Assay for Compounds that Act as Agonists of the Vanilloid Receptor 1; AID 540275, 2011; 320,000 compounds, 0.19% hits; activation, % at 8.33 µM; TRPV1-expressing cells, Fluo-8 calcium influx, agonist mode; in the data active means activation above about 80%; inconclusive means between about 30% and that limit
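TRPV1-expressing cells were cultured overnight at 35.5C and loaded with Fluo-8 calcium dye for 40 to 90 min at room temperature. After a 10 s baseline, compound was added and calcium influx was read kinetically for 3 min (ex 480/em 520 nm).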
uPA generation = qHTS for Inhibitors of Cell Surface uPA Generation; Potency, µM (series often up to 38.3 µM), usual class: inhibitors; 330,000 compounds, 0.31% hits; cell surface uPA generation assay, qHTS; active means well fitted inhibition curve with a large enough effect; inconclusive means small, poorly fitted or top-dose-only effect; inactive means no such curve, though single readings can be large or run the other way; tested in mouse RAW 264.7 cells; further: nearly all actives have a fitted effect of over 55% in size
Hits are given with their value; [ ] = another dose, or the depositor's remark. In the library only some 5.8% were active in any assay of this set; here they are far more common. Unless noted, the call rests on the fitted dose curve; in most records, active means well fitted curve in the direction sought with a large enough effect; inconclusive means small, poorly fitted or top-dose-only effect, or another doubt; inactive means no such curve, though single readings can be large; an effect the other way counts as inactive or inconclusive.

Results for OCc1ccnc2oc3ccccc3c12 ?
uPA generation: inactive

Results for Cc1ccc(CNC(=O)COC(=O)c2nc(-c3ccccc3)oc2C)cc1 ?
TRPV1 PAM: inactive; TRPV1 agonist: inactive; uPA generation: inactive

How did CC(=O)c1c(C)[nH]c(C2=NNC(=NCc3ccccc3)SC2)c1C do in these assays?
RORgamma inh: inactive; TRPV1 PAM: inactive; VP16 counter: inactive[10 µM]; TRPV1 agonist: inactive; uPA generation: inactive

Results for Cc1ccnc(Nc2nc(-c3ccc(O)cc3)cs2)c1 ?
RORgamma inh: 3.2µM; TRPV1 PAM: inactive; VP16 counter: 4µM; TRPV1 agonist: inactive; uPA generation: inactive

How did CC(/C=C/c1ccc2c(c1)OCO2)=N/NC(=O)c1ccc(C)nc1 do in these assays?
RORgamma inh: 7.9µM; TRPV1 PAM: inactive; VP16 counter: 7.9µM; TRPV1 agonist: inactive; uPA generation: inactive

How did Cc1nn(-c2ccccc2)c(N2CCCC2)c1/C=N/NC(=S)Nc1ccccc1C(F)(F)F do in these assays?
RORgamma inh: 1.4µM; TRPV1 PAM: inactive; VP16 counter: 1µM; TRPV1 agonist: inactive; uPA generation: inactive

Results for CCCCn1c(NCc2ccccc2O)nc2ccccc21 ?
RORgamma inh: inconclusive; TRPV1 PAM: inactive; VP16 counter: inactive; TRPV1 agonist: inactive; uPA generation: inactive

How did CCSc1nnc([C@H](Cc2ccccc2)NC(=O)OC(C)(C)C)o1 do in these assays?
RORgamma inh: inactive; TRPV1 PAM: inactive; VP16 counter: inactive; TRPV1 agonist: inactive

What do the screens show for `CCN(CC)CCn1c(-c2ccccc2)nc2c(NC3CCCCC3)nc(C)nc21`?
RORgamma inh: inactive; VP16 counter: inactive

What do the screens show for `N/C(=N\OC(=O)c1ccc2ccccc2c1)c1ccncc1`?
RORgamma inh: inactive; TRPV1 PAM: inactive; VP16 counter: inactive; TRPV1 agonist: inconclusive; uPA generation: inactive

How did COc1ccccc1C1=NNC(=NCc2ccccc2)SC1 do in these assays?
RORgamma inh: 11µM; TRPV1 PAM: inactive; VP16 counter: inactive; TRPV1 agonist: inactive; uPA generation: inactive

What do the screens show for `CN(CC(=O)Nc1ccccc1Cl)C(=O)COC(=O)CCN1C(=O)C2CC=CCC2C1=O` (stereo unspecified)?
TRPV1 PAM: inactive; TRPV1 agonist: inactive; uPA generation: inactive

What do the screens show for `Cc1c(NC(=O)C(C)Sc2nc(N)cc(=O)[nH]2)c(=O)n(-c2ccccc2)n1C` (stereo unspecified)?
TRPV1 PAM: inactive; TRPV1 agonist: inactive; uPA generation: inactive

Results for Fc1ccc(CNC(=S)NC2CCCCCC2)cc1 ?
RORgamma inh: 6.31µM; TRPV1 PAM: inactive; VP16 counter: 11.2µM; TRPV1 agonist: inconclusive; uPA generation: inactive

How did O=C(COC(=O)c1ccc(Br)o1)Nc1ccc(Br)cc1 do in these assays?
TRPV1 PAM: inactive; TRPV1 agonist: inactive; uPA generation: inactive

How did CCC1=NN(C(=O)c2ccccc2O)C(O)(c2ccccc2)C1 (stereo unspecified) do in these assays?
RORgamma inh: 5.01µM; TRPV1 PAM: inactive; VP16 counter: 7.94µM; TRPV1 agonist: inconclusive; uPA generation: 11.2µM

Results for COc1ccc(-c2csc(CCn3nc(C)cc3C)n2)cc1 ?
RORgamma inh: 10µM; TRPV1 PAM: inactive; VP16 counter: inconclusive; TRPV1 agonist: inactive; uPA generation: inactive

How did C=CCOc1ccccc1C(=O)/C=C1/C(=O)Nc2ccccc21 do in these assays?
RORgamma inh: 5.6µM; TRPV1 PAM: inactive; VP16 counter: 13µM; TRPV1 agonist: inactive; uPA generation: inconclusive

What do the screens show for `O=C(N/N=C/c1cc([N+](=O)[O-])ccc1O)c1cccc2ccccc12`?
RORgamma inh: 2.8µM; TRPV1 PAM: inactive; VP16 counter: 2.2µM; TRPV1 agonist: inactive

How did Cc1ccc(S(=O)(=O)N(C)C)cc1NC(=O)C(C)OC(=O)C1CCCC1 (stereo unspecified) do in these assays?
TRPV1 PAM: inactive; TRPV1 agonist: inactive; uPA generation: inactive

What do the screens show for `Cc1ccc(C(=O)N/N=C2\CCSC2)cc1[N+](=O)[O-]`?
RORgamma inh: 10µM; TRPV1 PAM: inactive; VP16 counter: inconclusive; TRPV1 agonist: inconclusive; uPA generation: inactive

Results for COc1ccc(OCC(=O)Nc2nccs2)cc1 ?
RORgamma inh: 3.5µM; TRPV1 PAM: inactive; VP16 counter: 7.9µM; TRPV1 agonist: inactive; uPA generation: inactive

What do the screens show for `CCc1c(C)nc2ncnn2c1NCCc1ccccc1`?
RORgamma inh: inconclusive; TRPV1 PAM: inactive; VP16 counter: inconclusive; TRPV1 agonist: inactive; uPA generation: inactive

What do the screens show for `Cc1ccc(C(=O)OC/C(O)=C(\C#N)c2nc3ccccc3[nH]2)cc1S(=O)(=O)N1CCOCC1`?
RORgamma inh: inconclusive; TRPV1 PAM: inactive; VP16 counter: inconclusive; TRPV1 agonist: inactive; uPA generation: inactive

How did O=C(NC(=S)NCCc1ccc(Cl)cc1)c1ccco1 do in these assays?
RORgamma inh: 8.9µM; TRPV1 PAM: inactive; VP16 counter: inconclusive; TRPV1 agonist: inactive; uPA generation: inactive

How did O=C(CN1CCN(c2ccccc2)CC1)Nc1ccccc1Cl do in these assays?
RORgamma inh: inactive; TRPV1 PAM: inactive; VP16 counter: inactive; TRPV1 agonist: inactive; uPA generation: inactive

Results for Cc1sc2nc(CSCC(=O)Nc3ccc(C(=O)N(C)C)cc3)[nH]c(=O)c2c1C ?
TRPV1 PAM: inactive; TRPV1 agonist: inactive; uPA generation: inactive

Results for S=c1[nH]nc(CCc2ccc(Cl)cc2)o1 ?
RORgamma inh: 7.9µM; TRPV1 PAM: inactive; VP16 counter: inconclusive; TRPV1 agonist: inactive; uPA generation: inactive

What do the screens show for `COC(=O)[C@@]1(Cc2ccc(OC)cc2)[C@H]2c3cc(C(=O)N(C)C)n(Cc4ccc(Cl)c(C(F)(F)F)c4)c3C[C@H]2CN1C(=O)c1ccccc1`?
RORgamma inh: inconclusive; VP16 counter: inactive

Results for C=CCNC(=O)c1ccc2c3n(nc2c1)-c1ccc(Cl)cc1CO3 ?
uPA generation: 5µM

What do the screens show for `Cc1[nH]c2ccccc2c(=O)c1C(=O)/C=C/c1ccccc1`?
RORgamma inh: 5.6µM; TRPV1 PAM: inactive; VP16 counter: 5.6µM; TRPV1 agonist: inactive; uPA generation: inactive

How did Cc1c(C(=O)Oc2cccc3cccnc23)cccc1[N+](=O)[O-] do in these assays?
RORgamma inh: 2.8µM; TRPV1 PAM: inactive; VP16 counter: 3.2µM; TRPV1 agonist: inactive; uPA generation: inactive

Results for COc1ccc(Cl)cc1NC(=S)NCc1cccnc1 ?
RORgamma inh: inactive; TRPV1 PAM: inactive; VP16 counter: inactive; TRPV1 agonist: inactive; uPA generation: inactive

Results for NC(=O)N/N=C/c1cn(-c2ccccc2)nc1-c1ccccc1 ?
RORgamma inh: inactive; TRPV1 PAM: inactive; VP16 counter: inconclusive; TRPV1 agonist: inactive; uPA generation: inactive
